The text below walks through data of PubChem BioAssay (NCATS).

Test [1] is described as follows: Cell Viability - LYMP2-025 (AID 976). Further: potency means the concentration at half of the fitted maximal effect. In outline: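 Cytotoxicity read as loss of intracellular ATP (luciferase luminescence) after 24 h compound treatment at 37 C. Uses LYMP2-025 lymphoblastoid cells in 1536-well format; Hill-equation modelling gives AC50; tetraoctylammonium bromide as positive control.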
A short description of test [2]: Cell Viability - LYMP2-002 (AID 977). Further: series mostly up to about 92 µM. In outline:
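In this qHTS viability screen, 2500 human lymphoblastoid cells per well receive compound for 24 hr at 37 C, and luciferase-based ATP luminescence gives the viability signal. Tetraoctylammonium bromide serves as positive control.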

Test [3] is described as follows: Cell Viability - LYMP2-006 (AID 978). Further: series mostly up to about 92 µM; nearly all actives have a fitted effect of over 60% in size. The method, boiled down: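 qHTS, 1536-well; 2500 cells/well, 5 hr 37 C; cpd 24 hr 37 C; CellTiter-Glo 30 min RT; luminescence. Tetraoctylammonium bromide pos. ctrl. AC50 via Hill eqn.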
Test [4] in a line: Cell Viability - LYMP2-007 (AID 979).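 Further: cells exposed to compound for 24 h before reading; nearly all actives have a fitted effect of over 60% in size.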 The method, boiled down: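 AC50 values come from Hill-equation fits of luminescent intracellular ATP (CellTiter-Glo, 30 min, room temperature) following 24 h compound exposure at 37 C. Cells: LYMP2-007 lymphoblastoid line, 2500 per well, in complete culture medium.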
A short description of test [5]: Cell Viability - LYMP2-008 (AID 980). Further: nearly all actives have a fitted effect of over 60% in size. The method, boiled down:
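Cytotoxicity determined from ATP-dependent luciferase luminescence (CellTiter-Glo) following 24 h compound exposure of human lymphoblastoid LYMP2-008 cells at 37 C. Concentration-response data fitted to the Hill equation to give AC50.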

Test [6] in a line: Cell Viability - LYMP2-012 (AID 982).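 Further: cellular ATP by luciferase luminescence where a drop means cytotoxicity; cells exposed to compound for one day before reading; nearly all actives have a fitted effect of over 55% in size.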
A short description of test [7]: Cell Viability - LYMP2-014 (AID 983). Further: series mostly up to about 92 µM; nearly all actives have a fitted effect of over 50% in size. In outline:
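Intracellular ATP loss, read by luciferase luminescence, measures acute cytotoxicity after 24 h compound exposure of lymphoblastoid LYMP2-014 cells (2500/well, 37 C). Concentration-response data fitted to the Hill equation for AC50.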

Test [8] in a line: Cell Viability - LYMP2-016 (AID 984). Further: nearly all actives have a fitted effect of over 55% in size. The method, boiled down:
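qHTS, 1536-well: 2500 LYMP2-016 cells/well, 5 hr 37 C, compound added, 24 hr 37 C, CellTiter-Glo 30 min RT, luminescence. Tetraoctylammonium bromide positive control. AC50 via Hill fit.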

Test [9] in a line: Cell Viability - LYMP2-018 (AID 985). Further: nearly all actives have a fitted effect of over 50% in size. The method, boiled down:
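Viability read as CellTiter-Glo luminescence (cellular ATP) after 24 hr compound exposure at 37 C of 2500 LYMP2-018 lymphoblastoid cells/well, pre-plated 5 hr. Hill-equation modelling gave AC50.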

A short description of test [10]: Cell Viability - LYMP2-020 (AID 986). Further: series mostly up to about 92 µM; nearly all actives have a fitted effect of over 55% in size. The method, boiled down:
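Cytotoxicity in qHTS format: luminescent ATP readout from CellTiter-Glo after 24 h compound exposure at 37 C in complete medium. LYMP2-020 lymphoblastoid cells were seeded at 2500/well; concentration-response data fitted to the Hill equation for AC50.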

Test [11] is described as follows: Cell Viability - LYMP2-022 (AID 987). Further: nearly all actives have a fitted effect of over 55% in size. The method, boiled down: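 Cytotoxicity read as decreased cellular ATP (CellTiter-Glo luminescence, 30 min room temperature) after 24 hours compound exposure of 2500 lymphoblastoid LYMP2-022 cells/well at 37 C. Concentration-response data fitted with standard Hill equation for AC50.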
Test [12] is described as follows: Cell Viability - LYMP2-024 (AID 988). Further: nearly all actives have a fitted effect of over 60% in size. The method, boiled down:
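Cytotoxicity was taken as a decrease in ATP (CellTiter-Glo luminescence) after 24 hr compound exposure at 37 C of LYMP2-024 lymphoblastoid cells, 2500 cells/well. Concentration-response data were fitted to the Hill equation to give AC50.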

Test [13] is described as follows: Cell Viability - LYMP2-026 (AID 989). Further: nearly all actives have a fitted effect of over 50% in size. In outline:
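Cytotoxicity read as ATP-dependent luminescence (CellTiter-Glo, 30 min room temperature) after 24 h compound treatment at 37 C. LYMP2-026 lymphoblastoid line seeded at 2500 cells/well; AC50 derived by standard Hill equation.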

Test [14] in a line: Cell Viability - LYMP1-002 - Assay at 24 hr (AID 993). The method, boiled down: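 qHTS cytotoxicity at 24 h: CellTiter-Glo ATP luminescence in lymphoblastoid line LYMP1-002 incubated with compound at 37 °C. Concentration-response modeled with the Hill equation for AC50; tetraoctylammonium bromide served as positive control.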
A short description of test [15]: Cell Viability - LYMP1-002 - Assay at 40 hr (AID 994). Further: nearly all actives have a fitted effect of over 60% in size. The method, boiled down: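 Cytotoxicity was read as loss of cellular ATP (CellTiter-Glo luminescence) after 40 hr compound exposure at 37 C of 2500 LYMP1-002 lymphoblastoid cells per well. Concentration-response data were fitted with the standard Hill equation to give AC50.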
Test [16] in a line: qHTS Assay for Identification of Small Molecule Inducers of Hypoxia Response (AID 2120; active means well fitted curve in the direction sought with a large enough effect in the signal ratio, with a control signal flat, not every such curve was filed as active; the % refers to the signal ratio). In outline:
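Reporter induction read as the CCF4 blue/green (460nm/530nm) emission ratio after 2.5 h dye loading at room temperature. ME-180 HRE-beta-lactamase cells received titrated compounds for 17 h at 37 degrees Celsius; AC50 values derived.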
(In general: qHTS replaces the single test concentration by a dilution series.)

The target of test [17] is Estrogen receptor (Homo sapiens) (UniProt P03372). In words: qHTS assay for small molecule antagonists of estrogen receptor alpha signaling (AID 588513; active means well fitted curve in the direction sought with a large enough effect in the signal ratio, with a control signal flat, not every such curve was filed as active; the % refers to the signal ratio). In outline: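 Beta-lactamase reporter, antagonist mode, HEK 293 GripTite cells; 0.5nM E2 stimulus, 18 h, 37 C; CCF4 dye 2 h RT; fluorescence. IC50 and efficacy from Hill fits, normalized to E2 and DMSO.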
Estrogen receptor (Homo sapiens), sequence (P03372 whole entry, looked up): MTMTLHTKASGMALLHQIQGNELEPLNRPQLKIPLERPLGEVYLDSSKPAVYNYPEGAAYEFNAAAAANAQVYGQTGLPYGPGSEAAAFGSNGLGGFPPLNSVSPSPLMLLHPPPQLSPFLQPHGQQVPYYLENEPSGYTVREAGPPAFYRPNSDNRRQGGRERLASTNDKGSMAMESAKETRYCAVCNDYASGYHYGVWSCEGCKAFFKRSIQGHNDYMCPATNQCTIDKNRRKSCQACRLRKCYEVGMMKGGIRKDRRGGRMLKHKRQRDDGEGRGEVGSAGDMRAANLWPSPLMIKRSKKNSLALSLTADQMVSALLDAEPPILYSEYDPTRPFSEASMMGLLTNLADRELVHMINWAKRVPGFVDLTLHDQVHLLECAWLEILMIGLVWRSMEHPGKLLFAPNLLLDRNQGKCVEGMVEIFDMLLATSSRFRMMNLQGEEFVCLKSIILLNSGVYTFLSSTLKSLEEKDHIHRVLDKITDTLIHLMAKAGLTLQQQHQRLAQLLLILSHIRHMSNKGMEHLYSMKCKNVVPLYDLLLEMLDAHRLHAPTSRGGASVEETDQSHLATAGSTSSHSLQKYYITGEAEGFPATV
For test [18] the target is unchanged. Put plainly: qHTS assay for small molecule agonists of estrogen receptor alpha signaling (AID 588514; calls by dose curve; further: nearly all actives have a fitted effect of over 70% in size). The method, boiled down: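 EC50 and efficacy came from Hill fits of beta-lactamase reporter signal (CCF4 dye, 2 h at room temperature) scaled between DMSO and 20 nM 17-beta-estradiol. Agonist mode: HEK293 ER-alpha-UAS-bla cells in charcoal/dextran-stripped serum medium, 18 h compound exposure at 37 C.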

Test [19] is described as follows: Cell Viability - LYMP2-010 (AID 981). Further: nearly all actives have a fitted effect of over 55% in size. In outline: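 CellTiter-Glo ATP luminescence measured cytotoxicity after 24 h compound exposure at 37 C. LYMP2-010 cells were seeded at 2500/well, with tetraoctylammonium bromide as control; concentration-response curves gave AC50 values by the Hill equation.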

Each structure is given as a SMILES string. A number with no mark means an inactive call. Inconclusive results are not listed. Calls of active or inactive are those of the source. Unless noted, the call rests on the fitted dose curve; in most records, active means well fitted cell-killing curve with a large enough effect; inconclusive means small, poorly fitted or top-dose-only effect; inactive means flat fitted curve, though single readings scatter.

As for `Cc1ccc2ccccc2c1[N+](=O)[O-]`, the Potency result in test [1], in test [2], in test [3], in test [4], in test [5] and in [6] was “inactive” throughout. For the same compound, the Potency entry in test [7], in test [8], in test [9], in test [10], in test [11] and in test [12] was “inactive” throughout. The Potency result in test [14], in [15] and in test [18] was “inactive” throughout. The outcome in test [13], in [16] and in test [17] was inactive.

For the compound `Nc1ccc([N+](=O)[O-])c(N)c1`, the Potency result in test [2], in test [3], in [4], in test [5], in [19] and in test [6] was “inactive” throughout. The Potency entry in test [7], in test [8], in test [9], in test [10], in test [11] and in test [14] was “inactive” throughout. Besides, in test [18], the Potency entry was “inactive”. Moreover, the compound was called inactive in [13], in test [16] and in test [17].

For `CCOC(=O)OCC`, the Potency entry in test [1], in test [2], in [3], in test [4], in test [5] and in test [6] was “inactive” in each case. The Potency result in [7], in test [8], in test [9], in [10], in [11] and in test [12] was “inactive” throughout. For the same compound, the Potency entry in [14], in [15] and in test [18] was “inactive” each time. For the same compound, the result in [13], in test [16] and in test [17] was inactive.

As to `C=CCCC`, the Potency entry in test [1], in [2], in test [3], in test [4], in test [5] and in test [6] was “inactive” each time. Further, the Potency entry in test [7], in [8], in [9], in test [10], in test [11] and in [12] was “inactive” each time. The Potency result in [14], in test [15] and in test [18] was “inactive” in each case. The outcome in test [13], in [16] and in test [17] was inactive.

Regarding `CN(C)CCCCl`, the Potency result in [1], in [2], in test [3], in test [4], in test [5] and in [6] was “inactive” in each case. For the same compound, the Potency result in [7], in test [9], in [10], in test [11], in test [12] and in test [14] was “inactive” throughout. Also, the Potency entry in test [15] and in [18] was “inactive” each time. For the same compound, the compound was called inactive in test [13], in test [16] and in [17].

Consider `c1ccc2c(c1)Oc1ccccc1S2`, for which the Potency in [1] was 1 nM (active). Further, the Potency entry in test [2], in test [3], in test [4], in test [5], in test [19] and in test [6] was “inactive” each time. Moreover, the Potency entry in test [8], in [10], in [11], in test [12], in test [14] and in test [15] was “inactive” in each case. Besides, in test [18], the Potency result was “inactive”. Besides, the call in [13], in test [16] and in test [17] was inactive.

Regarding `CCCCCCCCCCCCC1CO1` (configuration not stated), the Potency result in test [2], in [4], in test [5], in [19], in test [6] and in [7] was “inactive” each time. Also, the Potency entry in test [8], in test [9], in [10], in [11], in [12] and in test [15] was “inactive” throughout. Besides, in test [18], the Potency entry was “inactive”. Further, the compound was classed as inactive in test [13], in test [16] and in [17].

Consider `OC/C(Br)=C(\Br)CO`, for which the Potency entry in test [1], in test [2], in test [3], in [4], in [5] and in test [6] was “inactive” throughout. The Potency result in [8], in test [9], in test [10], in test [11], in test [12] and in test [14] was “inactive” each time. For the same compound, the Potency result in test [15] and in test [18] was “inactive” each time. Besides, the compound was classed as inactive in [13], in test [16] and in test [17].
